PTAP TSG101 blk – qHTS Assay for Iinhibitors of HIV-1 Budding by Blocking the Interaction of PTAP/TSG101. Tumor susceptibility gene 101 protein (Homo sapiens), Q99816. Fluorescence polarization, FITC-PTAP peptide / Tsg101 binding. Potency, µM (titrated, usually from 115 µM), most hits filed as inhibitors. 340,000 tested, under 10 active. AID 493005, 2010; active = well fitted inhibition curve with a large enough effect in the main read-out, with a control signal flat, not every such curve was filed as active; inconclusive = small, poorly fitted or top-dose-only effect, or effect the other way, or a change in a side signal; inactive = no such curve, though single readings can be large or run the other way
Target sequence (Q99816 whole entry, looked up): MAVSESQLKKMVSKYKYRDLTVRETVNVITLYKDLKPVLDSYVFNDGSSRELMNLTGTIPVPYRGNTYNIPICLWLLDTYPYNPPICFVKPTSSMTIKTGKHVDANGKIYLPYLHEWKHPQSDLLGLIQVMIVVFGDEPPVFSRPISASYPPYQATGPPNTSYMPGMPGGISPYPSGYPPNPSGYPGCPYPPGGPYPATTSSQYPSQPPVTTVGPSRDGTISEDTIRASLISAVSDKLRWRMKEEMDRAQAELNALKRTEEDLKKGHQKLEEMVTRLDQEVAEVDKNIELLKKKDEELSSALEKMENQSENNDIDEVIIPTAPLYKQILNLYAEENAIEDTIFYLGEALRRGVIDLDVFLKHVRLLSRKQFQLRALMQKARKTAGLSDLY
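Fluorescence polarization binding of Tsg101 binding domain (10 uM final) to FITC-labeled PTAP peptide (50 nM final) in HEPES pH 7.5 buffer with NaCl, Tween 20, EDTA, TCEP. Compounds added before peptide; binding 20 min at RT.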
TRPML1 inh – qHTS for Inhibitors of the Human Mucolipin Transient Receptor Potential 1 (TRPML1). Mucolipin-1 (Homo sapiens), Q9GZU1. TRPML1-inducible cells, Ca2+ dye fluorescence, FDSS; active compounds read low; inhibition of EC80 agonist-evoked calcium signal. activity change, negative = inhibition, % (concentration not given with the values). 0.02% of 390,000 active. AID 624415, 2012; in the data active = activity change below about -50%; inconclusive = between about -30% and that limit;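 also: stimulus is agonist 54-4 at its EC80 concentration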
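TRPML1-DL cells, Tet-induced overnight (~16 h, 37 °C) at 1,500 cells/well, were loaded with Ca8 no-wash dye plus quencher for 45-90 min at room temperature. Compounds were pinned during FDSS kinetic reading; agonist 54-4 at EC80 (4 uM final) then added.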
PKM2 act – qHTS Assay for Activators of Human Muscle isoform 2 Pyruvate Kinase | purified PKM2, Kinase-Glo ATP luminescence, activation; response scale: 0% is enzyme alone, no compound | 0.34% of 260,000 active | AID 1631, 2009 | Pyruvate kinase PKM (Homo sapiens), P14618 | Potency, µM (top dose mostly 57.5 µM), actives largely listed as activators; also: nearly all actives have a fitted effect of over 55% in size
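Kinase-Glo luminescence reports ATP generated from ADP (0.1 mM) and PEP (0.5 mM) by purified hPK-M2 after 1 h at room temperature, pH 7.2 imidazole buffer; intermediate enzyme activity allows detecting inhibitors and activators.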
BRCA1 expr act – qHTS Assay to Identify Small Molecule Activators of BRCA1 Expression. Potency, µM (doses to about 46.1 µM), usual class: activators. 1.1% of 380,000 active. MCF7-BRCA1-FFLuc reporter, luminescence, 48 h; response scale: scaled: vehicle 0%, 10 µM genistein 100%; also: nearly all actives have a fitted effect of over 80% in size
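Compounds are tested at multiple concentrations on MCF7 BRCA1-luciferase reporter cells seeded at 2000 per well; after 48 h, a single luminescence end-point is taken and curves fitted to the normalized data.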
TRPML1 agonist – qHTS for Agonists of the Human Mucolipin Transient Receptor Potential 1 (TRPML1); 0.12% of 410,000 active; TRPML1-expressing cells, Ca2+ dye fluorescence, FDSS; activation, % (concentration not given with the values); Mucolipin-1 (Homo sapiens), Q9GZU1; in the data active = activation above about 50%; inconclusive = mostly about 30% to 49%
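In this qHTS format, compounds were pin-transferred onto Ca8-dye-loaded TRPML1-DL cells induced with Tet overnight, and intracellular Ca2+ fluorescence was recorded kinetically for 110 s after a 10 s baseline. A subsequent 4uM final 54-4 (EC80) addition followed by a second 110 s read served as the antagonist phase.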
IL2 activator – qHTS of IL-2 Activators; activation, % (series mostly up to about 46 µM); IL-2 activation reporter assay, cell-based qHTS; stimulated with anti-CD3/CD4/CD28 beads; in transgenic mouse T cells; AID 652025, 2013; 0.065% of 360,000 active; in the data active = activation above about 50%; inconclusive = mostly about 30% to 49%
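First, unstimulated transgenic mouse T cells were exposed to compound for 60 min. Next, anti-CD3/anti-CD4-coated beads with anti-CD28 were added. Finally, after 18 h at 37 degrees C, EGFP and DsRed were imaged.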
Of the large screens only hits and unclear results are named; the others gave an inactive call; ! = not active in a repeat. A selection: hits, their analogues and other compounds. The true share with any hit is near 1.3%. Unless noted, calls follow the shape of the dose curve; as a rule, active = well fitted activation curve with a large enough effect; inconclusive = small, poorly fitted or top-dose-only effect; inactive = no such curve, though single readings can be large or run the other way.

Cc1nc2nc(CNC(=O)OC(C)(C)C)nn2c(C)c1CCC(=O)NCc1ccccc1Cl	none (no result: PTAP TSG101 blk, PKM2 act, BRCA1 expr act, IL2 activator)
Cc1nc2ccccc2n1Cc1ccccc1	none (no result: TRPML1 inh, TRPML1 agonist)
Cc1cc(C)cc(NC(=O)c2sc3nc(-c4cc5ccccc5oc4=O)[nH]c(=O)c3c2C)c1	TRPML1 inh -50 (no result: PTAP TSG101 blk, PKM2 act, BRCA1 expr act, IL2 activator)
COc1cc2c(NC3CCN(C)CC3)nc(N3CCN(C)CC3)nc2cc1OCCCN(C)C	none (no result: PTAP TSG101 blk, TRPML1 inh, PKM2 act, IL2 activator)
Cn1cc([N+](=O)[O-])c(C(=O)Nc2ccc(-c3nc4ccccc4[nH]3)cc2)n1	BRCA1 expr act 7.9µM
COc1ccc2c(c1)CC/C(=C/c1ccccn1)C2=O	BRCA1 expr act 13µM (no result: PKM2 act)
O=C(Nc1cccc(Cl)c1)N1CCc2ccccc2C1	BRCA1 expr act inconclusive
Cc1nn(C)c(C)c1CNC(=O)Nc1ccc2c(c1)OCO2	BRCA1 expr act inconclusive
O=S(=O)(c1ccc2nc(N3CCN(c4ccccc4)CC3)ccc2c1)N1CCCCC1	none (no result: PKM2 act)
Cc1ccc(C2CC(=O)c3cnc(NC(=O)c4ccco4)nc3C2)cc1 (stereo not given)	none
CCc1ccc(NC(=O)C(=O)NCCc2sc(-c3ccc(C)cc3)nc2C)cc1	none (no result: PTAP TSG101 blk, PKM2 act, IL2 activator)
COc1ccccc1-[n+]1c(C)cc(/C=C2\Sc3ccccc3N2C)cc1C	PTAP TSG101 blk inconclusive, TRPML1 agonist 65
Cc1ccc(C(=O)CSc2nsc(C)c2C#N)cc1	BRCA1 expr act 6.3µM
Cc1ccc(C)c(NC(=O)N2CCCCCC2)c1	none
Cc1ccc(C)c(NC(=O)N2CCc3ccccc3C2)c1	BRCA1 expr act 3.55µM
COc1ccc(-[n+]2c(C)cc(/C=C3\Sc4ccccc4N3C)cc2C)cc1	TRPML1 agonist 69
O=C1C(=Cc2ccccn2)CCc2ccccc21	none (no result: PTAP TSG101 blk, PKM2 act)
Cn1cc([N+](=O)[O-])c(C(=O)Nc2ccc3nc(-c4ccccc4)[nH]c3c2)n1	BRCA1 expr act 4µM
CN(C)c1ccc(/C=C/c2cc(N(C)C)nc3ccccc23)cc1	none (no result: PTAP TSG101 blk, TRPML1 inh, PKM2 act, BRCA1 expr act, IL2 activator)
CCOc1ccccc1CN1CCc2nc(N3CCN(C)CC3)ncc2C1	none (no result: PTAP TSG101 blk, PKM2 act, BRCA1 expr act, IL2 activator)
COc1cccc(C=C2Cc3ccccc3C2=O)c1	none (no result: PTAP TSG101 blk, TRPML1 inh, PKM2 act)
CC(C)c1ccc(C2CC(=O)c3cnc(NC(=O)c4ccco4)nc3C2)cc1 (stereo not given)	BRCA1 expr act 10µM
c1ccc(N2CCN(c3nc4cc5c(cc4s3)OCO5)CC2)cc1	BRCA1 expr act 4µM!
CC(=O)Nc1ccc(N2C(=O)c3cccc4c(O)ccc(c34)C2=O)cc1	PTAP TSG101 blk inconclusive, TRPML1 agonist 71.9 (no result: PKM2 act)
CCOC(=O)c1ccc(NC(=O)C2=C(C)C(=O)OC23CCN(C(C)C)CC3)cc1	none (no result: PTAP TSG101 blk, PKM2 act, IL2 activator)
COc1ccc(OC)c(NC(=O)c2cc3c(=O)n4cccc(C)c4nc3n2C)c1	none (no result: PTAP TSG101 blk, PKM2 act, BRCA1 expr act, IL2 activator)
CC(=O)Nc1ccc(OCc2ccc3c(c2)OCO3)cc1	BRCA1 expr act 2.5µM
CCN1/C(=C/c2ccc3cc(C)ccc3[n+]2CC)Sc2ccccc21	TRPML1 agonist inconclusive, IL2 activator 90.4
COc1ccc(NC(=O)C(c2ccc(C)cc2)N(C)C(=O)/C=C\c2ccc3c(c2)OCO3)cc1 (stereo not given)	none (no result: PTAP TSG101 blk, PKM2 act, BRCA1 expr act, IL2 activator)
COc1cccc(Cc2nc3ccccc3nc2SCC(=O)NCc2ccc(C)cc2)c1	none (no result: PTAP TSG101 blk, PKM2 act, BRCA1 expr act, IL2 activator)
O=C1c2ccccc2C(=O)N1Cc1ccco1	none
CCOc1ccc(NC(=O)c2ccc(F)cc2F)cc1	BRCA1 expr act 11µM (no result: PKM2 act)
